Only some compounds are listed: those with a hit (about 18% of all), similar ones and a draw of the others.
TDP1 cell CPT: qHTS for Inhibitors of human tyrosyl-DNA phosphodiesterase 1 (TDP1): qHTS in cells in presence of CPT; Potency, µM (top dose mostly 46.2 µM), for inactives: at the top dose activity change, negative = growth inhibition, usual class: inhibitors; chicken DT40 Tdp1-/-;hTDP1 cells + 20 nM CPT, ATP luminescence, 48 h; 420,000 compounds, 12% hits; further: potency means the concentration at half of the fitted maximal effect; on the % scale 0 is the no-effect control and ±100 the full control effect; nearly all actives have a fitted effect of over 55% in size
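Cell growth measured by CellTiter-Glo luminescence after a minimum 48 h, 37 C compound exposure with 20 nM CPT in Tdp1-knockout DT40 cells stably expressing hTDP1, seeded 400/well; qHTS titration format.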
TDP1 block: qHTS Assay for Inhibitors of Tyrosyl-DNA Phosphodiesterase (TDP1); AID 485290, 2010; recombinant TDP1, AlphaScreen DNA substrate cleavage; Tyrosyl-DNA phosphodiesterase 1 (Homo sapiens), Q9NUW8; Potency, µM (doses to about 130 µM), for the others: top-dose activity change, negative = inhibition, usual class: inhibitors; 350,000 compounds, 0.28% hits; further: potency means the concentration at half of the fitted maximal effect; on the % scale 0 is the no-effect control and ±100 the full control effect; nearly all actives have a fitted effect of over 40% in size
Target sequence (Q9NUW8 whole entry, looked up): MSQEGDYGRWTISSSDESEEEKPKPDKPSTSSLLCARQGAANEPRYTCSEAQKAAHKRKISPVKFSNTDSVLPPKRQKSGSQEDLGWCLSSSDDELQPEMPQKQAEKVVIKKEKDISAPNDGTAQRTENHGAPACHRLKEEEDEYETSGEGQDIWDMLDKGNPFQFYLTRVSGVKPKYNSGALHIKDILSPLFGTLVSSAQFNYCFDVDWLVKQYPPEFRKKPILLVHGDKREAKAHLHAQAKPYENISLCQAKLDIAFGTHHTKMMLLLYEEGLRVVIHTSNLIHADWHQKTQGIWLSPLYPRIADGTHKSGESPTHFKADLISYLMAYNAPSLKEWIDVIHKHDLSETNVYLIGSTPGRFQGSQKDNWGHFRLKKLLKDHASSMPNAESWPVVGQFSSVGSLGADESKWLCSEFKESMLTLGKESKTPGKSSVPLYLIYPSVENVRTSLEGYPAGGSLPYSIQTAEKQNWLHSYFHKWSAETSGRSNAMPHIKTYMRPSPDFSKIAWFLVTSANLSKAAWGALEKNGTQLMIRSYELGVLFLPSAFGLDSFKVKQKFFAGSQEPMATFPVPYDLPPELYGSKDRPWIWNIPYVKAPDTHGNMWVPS
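Steps: enzyme plus compound, 15 min RT; add biotin/phosphotyrosine-FITC oligonucleotide (15 nM final), react 5 min; add donor/acceptor beads (10 ug/ml final), 10 min; read AlphaScreen. Tdp1 at 1 nM final.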
TGFb inhibitor: qHTS for Inhibitors of TGF-b. AID 588855, 2011. 410,000 compounds, 1.2% hits. HepG2 CAGA-GFP TGF-b/SMAD3 reporter, GFP fluorescence, 18 h; TGF-beta stimulated, 500 pg/mL final. Potency, µM (titrated, usually from 46.1 µM), for inactives: at the top dose activity, negative = inhibition, hits mostly inhibitors; further: potency means the concentration at half of the fitted maximal effect; on the % scale 0 is the no-effect control and ±100 the full control effect; nearly all actives have a fitted effect of over 65% in size
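Cell-based qHTS in HEPG2 carrying a CAGA-GFP Smad reporter; compounds added before 500 pg/mL final TGF-beta, 18 h incubation at 37 degrees C, GFP fluorescence quantified per cell by imaging cytometry.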
HepG2 viability: qHTS for Inhibitors of TGF-b: Cytotox Counterscreen | HepG2 CAGA-GFP viability, ATP luminescence, 18 h | Potency, µM (doses to about 46.1 µM), inactives show at the top dose activity change, negative = cytotoxicity, usual class: cytotoxic | 410,000 compounds, 0.76% hits; further: potency means the concentration at half of the fitted maximal effect
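CellTiter-Glo luminescence gave cytotoxicity after 18 hours at 37 degrees C. The cells were HepG2 CAGA-GFP in 1% FBS DMEM, stimulated with 500 pg/mL TGF-beta after compound addition. %Activity was normalised to no-cell wells (complete cell-killing) and DMSO (no toxicity), and curves were fitted and classified.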
TDP1 cell noCPT: qHTS for Inhibitors of human tyrosyl-DNA phosphodiesterase 1 (TDP1): qHTS in cells in absence of CPT; DT40 Tdp1-/- hTDP1 cells, no CPT, ATP luminescence, 48 h; Potency, µM (titrated, usually from 46.2 µM), without a hit: top-dose activity change, negative = growth inhibition, usual class: inhibitors; 420,000 compounds, 15% hits; further: potency means the concentration at half of the fitted maximal effect; on the % scale 0 is the no-effect control and ±100 the full control effect; nearly all actives have a fitted effect of over 55% in size
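Luminescent ATP content (CellTiter-Glo) served as the growth readout. Knockout chicken DT40 cells expressing human TDP1 were exposed to compounds without camptothecin for a minimum 48 hr at 37 °C.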
IL1B secr inh: qHTS for Inhibitors of Inflammasome Signaling: IL-1-beta AlphaLISA Primary Screen. 360,000 compounds, 4.7% hits. activity change, % at 57.5 µM. THP-1 LPS/ATP IL-1B secretion, AlphaLISA, 16 h; active compounds read low; in the data active means activity change below about -50%; inconclusive means mostly about -30% to -49%; further: on the % scale 0 is the no-effect control and ±100 the full control effect
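Secreted IL-1B measured by AlphaLISA bead assay after 16 h compound exposure of THP-1 cells; compounds (final up to 57.5 uM) added 1 h before LPS (250 ng/mL) and ATP (1.25 mM) stimulation; lower signal means less secretion.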
* hit, by the source's call; ? = inconclusive; / = no result given; [ ] = dose if it differs, or a comment. Unless noted, the call rests on the fitted dose curve; in most records, active means well fitted curve in the direction sought with a large enough effect; inconclusive means small, poorly fitted or top-dose-only effect, or another doubt; inactive means no such curve, though single readings can be large; an effect the other way counts as inactive or inconclusive.

SMILES | TDP1 cell CPT | TDP1 block | TGFb inhibitor | HepG2 viability | TDP1 cell noCPT | IL1B secr inh
CCCCN(CC)c1nc(-c2ccccc2F)nc2ccccc12 | ? | -9% | 0% | 5% | ? | /
CC(=O)Nc1ccc(S(=O)(=O)NCCc2cc3c(C)ccc(C)c3[nH]c2=O)cc1 | -16% | 1% | 14% | 9% | -13% | -12
Cc1cc(C)cc(NS(=O)(=O)c2ccc(NC(=S)NC(=O)c3cccs3)cc2)c1 | 21µM* | 0% | ? | -18% | 18µM* | ?
O=C(CC1SC(N2CCCCC2)=NC1=O)Nc1cccc(C(=O)N2CCCC(C(F)(F)F)C2)c1 (configuration not stated) | ? | / | 1% | 6% | -15% | 36
Cc1ccc(S(=O)(=O)NCc2ccc(C(=O)N3CCc4ccccc4C3)cc2)cc1 | ? | 5% | -16% | -16% | 29µM* | -23
Cc1ccc(CN2CCCn3nc(C(=O)NCc4ccc(N(C)C)cc4)cc3C2=O)cc1 | ? | 6% | ? | -18% | 13µM* | /
CCOc1cccc(/C=C/c2ccc3cccc(O)c3n2)c1O | 15µM* | / | ? | -18% | 21µM* | -97*
Cc1ccc(C(=O)N2CCC2(C)C(=O)NC(C)C)cc1 (configuration not stated) | -6% | / | -1% | -2% | 20% | -5
CC1(Cc2ccccc2Cl)C(=O)Nc2ccc(OC(F)(F)F)cc21 (configuration not stated) | 23µM* | / | 11µM* | -90% | ? | -10
Cc1ccc(OCCNS(=O)(=O)c2ccc(Cl)cc2)cc1 | -30% | -4%[56.1 µM] | -18% | -20% | -5% | -16
CC(=O)Nc1ccc(NC(=O)c2ccc(S(=O)(=O)N(C)c3ccccc3)cc2)cc1 | ? | -3%[56.1 µM] | -14% | -29% | ? | 0
CC(=O)c1sc(NC(=O)CCCc2nc3ccccc3c(=O)[nH]2)nc1-c1ccccc1 | ? | 0% | 20µM* | 11µM* | ? | ?
COc1ccc([N+](=O)[O-])cc1N(CC(O)CN(CC(C)C)CC(C)C)S(=O)(=O)c1ccccc1 (configuration not stated) | ? | -4% | -12% | -45% | 21µM* | ?
COc1ccc(-c2cn3nc(N4CCCC(C(=O)Nc5cc(C)ccc5C)C4)sc3n2)cc1 (configuration not stated) | 23µM* | -1% | 0% | -19% | 16µM* | /
Clc1ccc(N=NN2CCOCC2)cc1 | 0% | 0% | 0% | -16% | -23% | 10
COC(=O)[C@]12CCCCC=C1N(Cc1ccccc1)C(=O)[C@H](CC(=O)NCC13CC4CC(CC(C4)C1)C3)C2 | 18µM* | / | / | / | ? | -24
Cc1ccc2c(c1)nnn2C1CCN(S(=O)(=O)c2ccc(C(=O)N3C(C)CCCC3C)cc2)CC1 (configuration not stated) | 9.2µM* | 6% | ? | -6% | 9.2µM* | -67*
O=C1NC(Cc2ccc(O)cc2)c2nc3cc(F)c(F)cc3c(=O)n2-c2ncccc21 (configuration not stated) | -9% | / | -9% | 3% | -18% | -23
Cn1cnnc1Sc1cc(N2CCN(S(=O)(=O)c3ccc(Cl)c(Cl)c3)CC2)ccc1[N+](=O)[O-] | ? | 0% | ? | -16% | 15µM* | 0
Cc1cccn2c(/C=N/OCc3ccc(F)cc3)c(-c3ccc(Cl)cc3)nc12 | ? | 1% | ? | 6% | ? | 8
COc1cccc(CNC(=O)c2ccccc2NC(=O)C2=C(C)OCCS2)c1OC | 18µM* | 2% | -6% | 2% | 12µM* | -20
COc1ccccc1-c1nccc(NCc2cccs2)n1 | 21µM* | / | / | / | ? | /
COc1ccc(N(C)S(=O)(=O)c2cccc(C(=O)N3CCN(c4cccc(C)c4C)CC3)c2)cc1 | ? | / | -2% | -3% | 16µM* | ?
CCc1ccccc1N1C(=O)N(Cc2cccc(Cl)c2)c2ccccc2S1(=O)=O | ? | 5% | -16% | -7% | ? | /
NC(N)=Nc1cc2ccccc2c2ccccc12 | / | 3% | / | / | / | /
SMILES | TDP1 cell CPT | TDP1 block | TGFb inhibitor | HepG2 viability | TDP1 cell noCPT | IL1B secr inh
O=C(c1cnccn1)N1CCC2(CCN(Cc3ccccc3)CC2)CC1 | 9% | / | / | / | -15% | /
COc1ccc(OC)c(NC(=O)c2oc3c(c2C)C(O)CC(C)(C)C3)c1 (configuration not stated) | 15µM* | 9% | 0% | -4% | ? | -4
Cc1ccccc1C(=O)Nc1ccc(OCc2cc(=O)n3ccccc3n2)cc1 | 12% | 5% | -16% | 0% | 3% | /
Cc1c(C(=O)NCC2(N3CCOCC3)CCCC2)cnn1-c1nccc(-c2ccccc2F)n1 | 4%[9.04 µM] | / | / | / | -9% | /
COc1cc(OC)c2ccc(=O)oc2c1C(CCN1CCN(c2ccccc2)CC1)c1ccc(N(C)C)cc1 (configuration not stated) | 15µM* | 24% | -25% | -20% | ? | 11
O=C(COC(=O)c1cccs1)NCCc1ccc(F)cc1 | -24% | -5% | 0% | 3% | -7% | 5
O=C(CN1C(=O)CC(c2ccco2)Sc2ccccc21)Nc1cccc(C(F)(F)F)c1 (configuration not stated) | / | -7% | 7% | -9% | / | /
COc1cccc(NC(=O)CN(C)C(=O)CC(C)c2ccccc2)c1 (configuration not stated) | -10% | 0% | 6% | -17% | 6% | -3
COc1ccc(CC(=O)OCC(=O)NC2CCCCCC2)cc1OC | 4% | -13% | -13% | 2% | 1% | -5
CCOc1ccc(NC(=O)CN(C)C(=O)CC2OC(=O)c3ccccc32)cc1OCC (configuration not stated) | 3% | 0% | -16% | 5% | -14% | 3
COc1ccc(-c2nc(-c3ccccc3)c(-c3ccc(O)cc3)[nH]2)cc1 | 13µM* | 12% | ? | -51% | 8.2µM* | /
CC(=O)/C=C/c1ccccc1Oc1c(F)c(F)nc(F)c1F | ? | / | ? | -23% | 26µM* | -27
C=C1[C@@H](O)[C@H](Cc2ccccc2)N(Cc2ccccc2Br)S1(=O)=O | 21µM* | / | ? | 10µM* | 18µM* | -102*
CCCCSc1ncnc2[nH]ncc12 | -8% | 0% | 2% | -12% | -16% | 0
CCOC(=O)[C@]12CCCC=C1N(Cc1ccc(Cl)cc1Cl)C(=O)[C@H](CC(=O)NCc1ccc(C)o1)C2 | ? | / | / | / | ? | -7

Screening data: PubChem, National Center for Advancing Translational Sciences (NCATS)
